These results are taken from PubChem BioAssay AID720584 (National Center for Advancing Translational Sciences (NCATS), 2013).

The other results are listed elsewhere or left out. Records with an inconclusive call do not appear. Activity calls are given as the source filed them. Calls come from the whole dose curve; as a rule, active = well fitted inhibition curve with a large enough effect; inconclusive = small, poorly fitted or top-dose-only effect; inactive = flat fitted curve, though single readings scatter.
Potency is the fitted concentration of half-maximal effect.

The experiment has as its system Trypanosoma brucei pyruvate kinase (TbPYK). The experiment is described as follows: qHTS of Trypanosoma Brucei Inhibitors: Orthogonal Assay for Cherry-picked Compounds. Note: nearly all actives have a fitted effect of over 75% in size. The conditions noted are these: recombinant TbPYK, ADP-Glo luminescence, 60 min. An excerpt: Members of the Trypanosomatidae family of parasitic protozoans cause a spectrum of diseases throughout the tropical and subtropical world. Sleeping sickness, caused by two subspecies of Trypanosoma brucei, is endemic to areas of sub-Saharan Africa, while Chagas' disease, a manifestation of Trypanosoma cruzi infection, is prevalent throughout Central and South America. In addition, many species of Leishmania are responsible for a range of cutaneous and visceral diseases, causing ulcers, destructive lesions and kalaazar, a lethal infection of the viscera. These diseases cause severe public health and economic burdens on populations that are often already caught in a tragic cycle of poverty, poor nutrition and disease. Collectively, parasites of the trypanosomatid family infect 30 million people worldwide (~500 million live in endemic areas), and account for ~130K deaths annually. Existing treatments have developed little in the past 50 years, and suffer from toxicity, poor efficacy and resistance; the goal of this project is to develop lead drugs that will be suitable for entry into pre-clinical trials. […] Glycolysis in axenically cultured T. cruzi, representing the intracellular pathogenic stage, is also essential for these parasites. {Engel, 1987} This project aims to discover and optimize selective inhibitors of the glycolytic enzyme pyruvate kinase (PYK) from Trypanosoma brucei, the parasite that causes sleeping sickness. […] While the primary qHTS provides a luminescence-based detection of TbPyK by measuring ATP production, the orthogonal assay will measure the amount of ADP substrate remaining. […]
Briefly, 2 uL of substrate/TbPYK buffer (all columns but column 4) are dispensed into Greiner white solid-bottom 1536-well assay plates. […] ADP-Glo reagent II is then added (5 uL), followed by a 10 minute room temperature incubation, before being transferred to a ViewLux high-throughput CCD imager (PerkinElmer), wherein single end-point measurements of luminescence are acquired using a clear filter. […]
Background: qHTS replaces the single test concentration by a dilution series.
Turning to `O=C1NC(=O)N(c2ccccc2)C(=O)/C1=C/c1ccc([N+](=O)[O-])s1`, the Potency is 14.1 µM (active).

For `Cc1ccc2c(c1)=C/C(=C\c1c(O)[nH]c(=O)[nH]c1=O)C(=O)N=2`, the Potency is 25.1 µM (active).

On to `COc1ccc(N2C(=O)/C(=C/c3ccco3)C(=O)NC2=S)cc1`, for which the Potency is 6.31 µM (active).
